Screening data as filed in PubChem BioAssay.
Hits are enriched below; roughly 11% of the tested compounds scored in any of these assays.
PNC inhibitor: High Content Assay for Compounds that inhibit the Assembly of the Perinucleolar Compartment; PC3M PTB-GFP, PNC prevalence imaging, 16 h; stronger effect = lower value; activity change (PNC), negative = inhibition, % at 10 µM; 140,000 tested, 3.1% active; AID 2417, 2010;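 active means readout at or below -70, meaning at least 70% loss of cells showing the perinucleolar compartment, a nuclear body marking cancer cells; inconclusive means readout between -30 and a set limit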
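Read-out is percentage of cells bearing a perinucleolar compartment, from automated 20x imaging of fixed, Hoechst-stained PC3M PTB-GFP cells. Cells were seeded 4 h, then exposed 16 h to compound (23 nl of library stock) in duplicate plates.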
JMJD2E inh: qHTS Assay for Inhibitors of Human Jumonji Domain Containing 2E (JMJD2E) | 230,000 tested, 1.6% active | JMJD2E catalytic domain, FDH-coupled NADH fluorescence (FDH is formaldehyde dehydrogenase) | Potency, µM (titrated, usually from 57.1 µM), most hits filed as inhibitors | Lysine-specific demethylase 4E (Homo sapiens), B2RXH2; further: nearly all actives have a fitted effect of over 50% in size
ALDH1A1 inh: qHTS Assay for Inhibitors of Aldehyde Dehydrogenase 1 (ALDH1A1) | 220,000 tested, 7.3% active | Potency, µM (top dose mostly 75.3 µM), usual class: inhibitors | Aldehyde dehydrogenase 1A1 (Homo sapiens), P00352 | Purified ALDH1A1, NADH fluorescence, propionaldehyde substrate
HPGD block: qHTS Assay for Inhibitors of HPGD (15-Hydroxyprostaglandin Dehydrogenase) | 15-hydroxyprostaglandin dehydrogenase [NAD(+)] (Homo sapiens), P15428 | purified HPGD, NADH fluorescence kinetic, PGE2 substrate | Potency, µM, most hits filed as inhibitors | 150,000 tested, 4.3% active | AID 894, 2007
Target sequence (P15428 whole entry, looked up): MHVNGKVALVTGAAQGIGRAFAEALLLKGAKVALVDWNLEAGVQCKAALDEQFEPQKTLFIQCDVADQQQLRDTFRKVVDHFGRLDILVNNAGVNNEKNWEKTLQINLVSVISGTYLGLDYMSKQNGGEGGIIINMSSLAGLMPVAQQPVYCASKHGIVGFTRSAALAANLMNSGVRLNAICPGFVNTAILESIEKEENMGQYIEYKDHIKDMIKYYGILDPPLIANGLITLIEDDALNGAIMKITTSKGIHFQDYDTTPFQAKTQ
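NADH formation kinetics: reaction with 30 uM PGE2 and 1 mM NAD+ (final), 20 nM enzyme, Tris-HCl pH 8 with Tween 20, after 15 min compound preincubation at room temperature. Fluorescence change, last versus first of five reads.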
Each line names hits and unclear results; the compound was inactive in the other large screens; ! = a repeat was not active. Unless noted, the call rests on the fitted dose curve; in most records, active means well fitted inhibition curve with a large enough effect (not every such curve was filed as active); inconclusive means small, poorly fitted or top-dose-only effect, or another doubt; inactive means no such curve, though single readings can be large or run the other way.

Cc1ccc(CNC(=O)/C=C/C(=O)O)cc1	none (no result: PNC inhibitor, HPGD block)
Cc1cccc(N=N/C(=C\O)C(=O)c2ccc(Br)cc2)c1	ALDH1A1 inh inconclusive (no result: PNC inhibitor, HPGD block)
COC(=O)CCCC1=CC2=C(c3ccccc3)C(=O)C(C)(OC(=O)C3CCCC3)C(=O)C2=CN1CCN1CCOCC1 (stereo unspecified)	JMJD2E inh 3.2µM! (no result: PNC inhibitor)
O=S(=O)(NCc1ccc(Cl)cc1)c1ccc(Cl)nc1	PNC inhibitor inconclusive
CSc1nsc(/C=C/Nc2ccc(C)cc2)c1C#N	ALDH1A1 inh 7.51µM, HPGD block 14.1µM
O=C1c2cccc3c(Nc4ccccc4Cl)c([N+](=O)[O-])cc(c23)C(=O)N1CCO	HPGD block 1.4µM
CCN1C(=C(C#N)C#N)C=Cc2ccccc21	ALDH1A1 inh inconclusive (no result: PNC inhibitor, HPGD block)
CC1CCN(C(=O)c2scc3c2OCCO3)CC1	HPGD block 15.8µM
CC(C(=O)Nc1ccccc1-c1ccccc1)N1CCN(C(=O)c2ccccc2)CC1 (stereo unspecified)	ALDH1A1 inh 12.6µM (no result: PNC inhibitor, HPGD block)
CCCC(=O)Nc1nc(C)c(-c2csc(Nc3ccccc3OC)n2)s1	ALDH1A1 inh inconclusive
Cc1cc2ncn(/N=C/c3ccc([N+](=O)[O-])o3)c2cc1C	none
COc1ccc(NC(=O)/C(C#N)=C/c2c(C)nn(-c3ccc(F)cc3)c2Cl)cc1Cl	PNC inhibitor -83.4
Cc1cccc(Oc2ccccc2NC(=O)c2cnccn2)c1	ALDH1A1 inh 11µM
COc1ccc(CCN2C(=O)c3cccc4cccc(c34)C2=O)cc1OC	none
CN1C=CC=C/C1=C1\SC(=S)N(c2ccccc2)C1=O	ALDH1A1 inh 11µM
CC(C)NC(=O)CSc1nc(N)c(NC(=O)c2ccccc2F)c(=O)[nH]1	PNC inhibitor -91
COc1cc([N+](=O)[O-])cc(/C=N/NC(=O)c2ccc(NC(=O)c3ccc(C)cc3)cc2)c1O	none (no result: PNC inhibitor, HPGD block)
Cn1cnnc1Sc1ccc(/C=C(\CCC(=O)O)c2nc3ccccc3s2)cc1[N+](=O)[O-]	ALDH1A1 inh 12µM (no result: PNC inhibitor, HPGD block)
FC(F)(F)c1ccccc1-c1ccc2ncnc(NC3CC3)c2c1	none (no result: PNC inhibitor, JMJD2E inh, HPGD block)
CCN(CC)S(=O)(=O)c1cccc(NC(=O)c2ccccc2Br)c1	ALDH1A1 inh 11µM (no result: PNC inhibitor, HPGD block)
CCOC(=O)c1ccc(NC(=O)c2ccc(NC(=O)c3ccccc3)cc2)cc1	none
O=C(O)c1cccc(-n2c(-c3cnccn3)n[nH]c2=S)c1	none (no result: PNC inhibitor, HPGD block)
CN(c1ccccc1)c1ccc(/C=C(\CCC(=O)O)c2nc3ccccc3s2)cc1[N+](=O)[O-]	ALDH1A1 inh 13µM, HPGD block 25µM
CCCOc1ccc(C(C)(O)CN2CCOCC2)cc1 (stereo unspecified)	none
Cc1ccc2nc(-c3cccnc3)cc(C(=O)N3CCN(c4ccc([N+](=O)[O-])cc4)CC3)c2c1	ALDH1A1 inh 8.9µM (no result: PNC inhibitor, HPGD block)
COC(=O)[C@@H]1CC[C@H](C)[C@@H](c2ccc(C)cc2)N1C(=O)c1ccc(/C=N\O[C@@H](C)CN2CCCc3nc(C)c(C)cc32)cc1	none (no result: PNC inhibitor, JMJD2E inh, HPGD block)
O=S(=O)(N/N=C/c1cccnc1)c1ccc(Cl)c(Cl)c1	none (no result: PNC inhibitor, ALDH1A1 inh, HPGD block)
C#CCN1C(=O)C(O)(CC(=O)/C=C/C=C/c2ccccc2)c2ccccc21 (stereo unspecified)	ALDH1A1 inh 6.3µM (no result: PNC inhibitor, HPGD block)
Cc1cccc(OCc2nnc(SCC(=O)N3c4ccccc4CCc4ccccc43)o2)c1	none (no result: PNC inhibitor, ALDH1A1 inh, HPGD block)
COCCOC(=O)c1c(C)oc2ccc(OCc3ccccc3)cc12	PNC inhibitor -114
O=C(O)c1cc(-c2ccc(/C=C3/SC(=S)N(Cc4ccccc4)C3=O)o2)ccc1Cl	ALDH1A1 inh 0.089µM (no result: PNC inhibitor, HPGD block)
OC[C@H]1O[C@@H](O[C@@H]2[C@@H](CO)O[C@](O)(CO)[C@H]2O)[C@H](O)[C@@H](O)[C@H]1O	none (no result: PNC inhibitor)
O=C(O)c1ccc(CN2CCOCC2)o1	none (no result: PNC inhibitor, HPGD block)
C=CCOc1cccc(C2C(C(=O)c3ccco3)=C(O)C(=O)N2CCN(CC)CC)c1 (stereo unspecified)	PNC inhibitor -134, JMJD2E inh inconclusive
C1=CC2CC1CC2CN1CCN(c2ccccc2)CC1 (stereo unspecified)	PNC inhibitor -81.4, JMJD2E inh inconclusive
O=C(Nc1cccc(F)c1)N1CCC2(CC1)CCN(C(=O)c1cnccn1)CC2	none (no result: PNC inhibitor, JMJD2E inh)
CCN(CC)CCNC(=O)c1cc(Sc2nnc(C)s2)nc2ccccc12	HPGD block 1.3µM
COc1c(O)cc2c(=O)oc3c(OC)c(O)cc4c(=O)oc1c2c34	JMJD2E inh 7.1µM, ALDH1A1 inh inconclusive, HPGD block 5µM (no result: PNC inhibitor)
CCCCN=CC1=C(O)C(C(=O)OC)C(C)(C)CC1=O (stereo unspecified)	PNC inhibitor -85.7
OCCCNCc1ccncc1	none (no result: PNC inhibitor, JMJD2E inh)
O=C(CSc1ncc(-c2ccccc2)n1C1CCCC1)N1CCc2ccccc21	ALDH1A1 inh 3.5µM
